Structures are written as SMILES. Active and inactive are the calls of the source. Unless noted, how the calls were made is not given here.

The subject of assay [1] is XIP peptide (Xip251-270) binding. The experiment in a line: XIP fragment 251-270 binding compounds – biochemical, small-molecule microarray, fluorescence 635/667 nm, 0.1 µg/mL protein, primary screen (AID 1182). The conditions noted are these: fluorescent protein binding, 635 nm, higher = more signal, called active from +8 up or from −8 down.
The subject of the next assay is XIP peptide (Xip251-270). As to the kind of experiment: compounds binding XIP fragment 251-270 – biochemical, small-molecule microarray, fluorescence 635/667 nm, 0.5 µg/mL protein, primary screen (AID 1183). The conditions noted are these: fluorescence 635 nm, higher = more signal.
Assay [2] can be described thus: blood-stage malaria parasite viability loss – strain 3D7, DAPI fluorescence, 100 nL, primary screen (AID 1184).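 Further: parasites grown inside human red blood cells in medium with human serum.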 The following applies: P. falciparum 3D7 growth, 3 d, higher = more signal.
Assay [3] concerns the target Homeobox protein Hox-A13 (Mus musculus) (UniProt Q62424). The experiment in a line: disruptors of Hoxa13 oligonucleotide interaction – biochemical, fluorescence polarization, labeled oligonucleotide, primary screen (AID 1185). The conditions noted are these: Hoxa13:DNA binding, 15 min, higher = more signal, called active from +8 up or from −8 down. Background: Fluorescence polarisation rises when a labelled molecule tumbles more slowly, as on binding a larger partner.

Assay [4] in a line: blockers of DNA damage checkpoint Chk1 activation – imaging, HeLa, hydroxyurea, phospho-Chk1 antibody, percent positive cells, primary screen (AID 1186). The conditions noted are these: hydroxyurea-induced phospho-Chk1 immunofluorescence imaging, higher = more signal.
Assay [5] can be described thus: blockers of DNA damage checkpoint Chk1 activation – imaging, HeLa, hydroxyurea, phospho-Chk1 nuclear intensity, primary screen (AID 1187). The conditions noted are these: hydroxyurea-induced phospho-Chk1 immunofluorescence imaging, higher = more signal.

Chain of Homeobox protein Hox-A13 (Mus musculus) (Q62424 whole entry, looked up): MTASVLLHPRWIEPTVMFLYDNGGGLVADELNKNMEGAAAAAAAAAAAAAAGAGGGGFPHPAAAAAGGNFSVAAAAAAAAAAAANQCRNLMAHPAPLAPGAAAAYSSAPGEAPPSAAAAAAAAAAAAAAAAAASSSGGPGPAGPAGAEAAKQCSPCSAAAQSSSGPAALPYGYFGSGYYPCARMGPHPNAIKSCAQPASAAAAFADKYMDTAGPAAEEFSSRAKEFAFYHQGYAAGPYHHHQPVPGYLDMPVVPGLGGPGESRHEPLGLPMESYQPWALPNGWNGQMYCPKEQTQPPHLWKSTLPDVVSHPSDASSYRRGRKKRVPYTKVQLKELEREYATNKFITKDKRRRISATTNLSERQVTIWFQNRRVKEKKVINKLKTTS

Regarding `CC1CC/C=C\[C@H]2OC34C=CCN(C(C)(C)C)C(=O)[C@H]3N(CCCCCCO)C(=O)[C@@H]4C2C(=O)O1` (some centres undefined), the composite z-score was 1.87 (inactive) in assay [1] and -0.512 in the assay on XIP peptide (Xip251-270). The z-score is 0.621 in assay [2], -4.21 (inactive) in assay [3], -0.82 (inactive) in assay [4] and 0.193 (inactive) in assay [5].
Turning to `CN(C)C(=O)[C@@]1(Cc2ccccc2)N=C(c2ccc(OCCCO)cc2)O[C@H]1c1ccccc1N=[N+]=[N-]`, the values for the composite z-score (in assay [1]; in the assay on XIP peptide (Xip251-270)) were -0.111 (inactive) and 0.651, respectively. Moreover, the z-score is -1.93 in assay [2], -4.88 (inactive) in assay [3], -0.524 (inactive) in assay [4] and -0.793 (inactive) in assay [5].
Regarding `CC(C)[C@@H](CO)NC(=O)[C@H]1[C@@H](c2ccccc2)N(c2ccccc2)O[C@@H]1C`, the composite z-score is -0.795 (inactive) in assay [1] and -0.248 in the assay on XIP peptide (Xip251-270). In addition, the z-score in assay [2] was 0.484; in assay [3], -1.23 (inactive); in assay [4] it was -0.0482 (inactive); in assay [5], 0.564 (inactive).
For the compound `C=C(CCCC)C(=O)CC[C@H](OC(C)=O)c1cccc(OCCO)c1`, the figures for the composite z-score (in assay [1]; in the assay on XIP peptide (Xip251-270)) were 0.162 (inactive) and -0.0976, respectively. The z-score in assay [2] was -1.98; in assay [3], -5.04 (inactive); in assay [4] it was -0.0717 (inactive); in assay [5], -0.148 (inactive).
With `CCC(CC)C(O)C1C=CC2C(=O)N(C)C(=O)C2N1Nc1ccccc1` (centres undefined), the composite z-score in assay [1] was 0.544 (inactive); in the assay on XIP peptide (Xip251-270) it was 0.758. In addition, the z-score in assay [2] was 0.865; in assay [3], -3.63 (inactive); in assay [4], -0.0753 (inactive); in assay [5] it was 0.0501 (inactive).
As for `COCCOC(=O)N1C(=O)[C@@]2(c3cc(C#Cc4ccc(OC)cc4)ccc31)[C@H](c1ccccc1OCCO)N1[C@H](c3ccccc3)[C@H](c3ccccc3)OC(=O)[C@H]1[C@@H]2C(=O)N1CCN(c2ncccn2)CC1`, the values for the composite z-score (in assay [1]; in the assay on XIP peptide (Xip251-270)) were -0.349 (inactive) and 0.59, respectively. Further, the z-score is -1.86 in assay [2], 0.484 (inactive) in assay [3], 0.0768 (inactive) in assay [4] and 0.273 (inactive) in assay [5].
On to `CC(C)N1C(=O)[C@@]2(Cc3ccccc31)c1ccccc1C(=O)N(C1CCCCC1)[C@H]2c1ccc(CO)cc1`, for which the composite z-score in assay [1] is -0.091 (inactive); with XIP peptide (Xip251-270), 0.709. Further, the z-score was -0.288 in assay [2], -0.666 (inactive) in assay [3], -0.0292 (inactive) in assay [4] and 0.029 (inactive) in assay [5].
For the compound `NCCCCCNC(=O)[C@@H]1C[C@@H]2C(=O)N[C@@H](Cc3ccccc3)C(=O)N2[C@@H]1c1cccc(OCCO)c1`, the composite z-score in assay [1] was 0.251 (inactive); in the assay with XIP peptide (Xip251-270), 0.595. In addition, the z-score in assay [2] was 0.304; in assay [3] it was -4.39 (inactive); in assay [4], -0.143 (inactive); in assay [5] it was -0.223 (inactive).
For `CN(C)C(=O)[C@]1(Cc2ccccc2N=[N+]=[N-])N=C(c2ccc(OCCCO)cc2)O[C@@H]1c1ccccc1`, the composite z-score in assay [1] is 1.03 (inactive); in the assay on XIP peptide (Xip251-270), 0.383. Moreover, the z-score in assay [2] was -2.02; in assay [3] it was -6.21 (inactive); in assay [4], -0.879 (inactive); in assay [5], -1.26 (inactive).
Take `[N-]=[N+]=NCc1ccccc1C[C@]1(C(=O)O)N=C(c2ccc(OCCCO)cc2)O[C@H]1c1ccccc1N=[N+]=[N-]`: the composite z-score in assay [1] is 0.525 (inactive); in the assay on XIP peptide (Xip251-270), 0.771. The z-score in assay [2] was -1.57; in assay [3] it was -3.84 (inactive); in assay [4] it was -0.1 (inactive); in assay [5], 0.16 (inactive).
In the case of `CC(CO)N1C(=O)[C@@H]2C3C(=O)OCCC/C=C\[C@H]3OC23C=CCN(c2ccc4ccccc4c2)C(=O)[C@@H]13` (some centres undefined), the figures for the composite z-score (in assay [1]; with XIP peptide (Xip251-270)) were 0.372 (inactive) and 0.0016, respectively. Besides, the z-score in assay [2] was 0.252; in assay [3], -3.77 (inactive); in assay [4], -0.663 (inactive); in assay [5] it was -0.182 (inactive).
As to `COCCOC(=O)N1C(=O)[C@@]2(c3cc(C#CC4=CCCCC4)ccc31)[C@H](C(=O)Nc1nc3ccccc3s1)[C@H]1C(=O)O[C@H](c3ccccc3)[C@H](c3ccccc3)N1[C@@H]2c1ccc(OCCO)cc1`, the composite z-score in assay [1] is -0.555 (inactive); in the assay on XIP peptide (Xip251-270) it was 0.467. Further, the z-score in assay [2] was -1.52; in assay [3], 3.78 (inactive); in assay [4] it was -0.0093 (inactive); in assay [5], 0.303 (inactive).
Regarding `CN1C(=O)C2C=CC(C(O)C3CCCCC3)N(Nc3ccc([N+](=O)[O-])cc3[N+](=O)[O-])C2C1=O` (centres undefined), the results for the composite z-score (in assay [1]; in the assay on XIP peptide (Xip251-270)) were 0.514 (inactive) and 0.487, respectively. Further, the z-score was 0.501 in assay [2], -2.4 (inactive) in assay [3], 0.168 (inactive) in assay [4] and 0.377 (inactive) in assay [5].
Turning to `CCCCC(=C=CC[C@@H](O)c1ccccc1OCCO)CCO`, the results for the composite z-score (in assay [1]; with XIP peptide (Xip251-270)) were -0.247 (inactive) and 0.357, respectively. Besides, the z-score is -1.6 in assay [2], -3.19 (inactive) in assay [3], 0.525 (inactive) in assay [4] and 0.585 (inactive) in assay [5].
